Test results published in ChEMBL document CHEMBL4513141, “CO-ADD screening of NIH (USA) - Clinical Collection” (2021).
Entries with a potency or affinity are not part of this list.

Experiments:
Staphylococcus aureus = conditions: Concentration 20 uM; ASSAY_TEST Inhibition of Bacterial Growth; detection method Absorption (OD600); MEDIA CAMHB; plate type 384well; NBS; CORNING #3640; time 18 hr
Escherichia coli = conditions: Concentration 20 uM; ASSAY_TEST Inhibition of Bacterial Growth; detection method Absorption (OD600); MEDIA CAMHB; plate type 384well; NBS; CORNING #3640; time 18 hr

Compound	Inhibition (Staphylococcus aureus) [%]	Inhibition (Escherichia coli) [%]
CN(C)[C@@H]1C(=O)C(C(=O)NCN2CCCC2)=C(O)[C@@]2(O)C(O)=C3C(=O)c4c(O)cccc4[C@@](C)(O)C3CC12 (stereo partly drawn)	23.2	5.47
CC(=O)SCC(Cc1ccccc1)C(=O)NCC(=O)OCc1ccccc1 (stereo not drawn) [RACECADOTRIL]	11.13	-5.63
CCOC(=O)[C@@H](CCc1ccccc1)N[C@@H](C)C(=O)N1CCC[C@H]1C(=O)O.O=C(O)/C=C\C(=O)O	8.37	-3.24
CC(C)(C)NC(=O)[C@H]1CC[C@H]2[C@@H]3CC[C@H]4NC(=O)C=C[C@]4(C)[C@H]3CC[C@]12C [FINASTERIDE]	-0.3	-5.85
Nc1nc(Cl)nc2c1ncn2[C@@H]1O[C@H](CO)[C@@H](O)[C@H]1O	-10.52	3.01
CCN1CCCC1CNC(=O)c1cc(S(=O)(=O)CC)c(N)cc1OC (stereo not drawn) [AMISULPRIDE]	15.04	-7.41
C[C@]12CCC(=O)C=C1CC[C@@H]1[C@@H]2[C@@H](O)C[C@@]2(C)[C@H]1CC[C@]2(O)C(=O)COC(=O)CCC(=O)O [HYDROCORTISONE HEMISUCCINATE ANHYDROUS]	-27.4	4.71
CCOc1cc(CC(=O)N[C@@H](CC(C)C)c2ccccc2N2CCCCC2)ccc1C(=O)O [REPAGLINIDE]	15.76	-4.96
OCCN(CCO)c1nc(N2CCCCC2)c2nc(N(CCO)CCO)nc(N3CCCCC3)c2n1 [DIPYRIDAMOLE]	-23.93	7.34
CN(C)CCCSc1ccccc1NC(=O)/C=C/c1ccccc1.Cl.O	14.82	3.24
O=C1c2c(O)cc(O)cc2O[C@H](c2ccc(O)c(O)c2)[C@H]1O [(+)-TAXIFOLIN]	8.9	-0.85
CC(C)(C)NC(=O)[C@@H]1C[C@@H]2CCCC[C@@H]2CN1C[C@@H](O)[C@H](Cc1ccccc1)NC(=O)[C@H](CC(N)=O)NC(=O)c1ccc2ccccc2n1.CS(=O)(=O)O [SAQUINAVIR MESYLATE]	-19.12	7.7
N[C@@H](Cc1cc(I)c(Oc2cc(I)c(O)c(I)c2)c(I)c1)C(=O)O [LEVOTHYROXINE]	-5.39	-12.96
CCC(=O)[N-]S(=O)(=O)c1ccc(-c2c(-c3ccccc3)noc2C)cc1.[Na+] [PARECOXIB SODIUM]	0.13	6.4
CC(C)(C)NC(=O)[C@@H]1CN(Cc2cccnc2)CCN1C[C@@H](O)C[C@@H](Cc1ccccc1)C(=O)N[C@H]1c2ccccc2C[C@H]1O.O=S(=O)(O)O [INDINAVIR SULFATE]	6.61	5.22
C[C@]12C=CC(=O)C=C1CC[C@@H]1[C@@H]2[C@@H](O)C[C@@]2(C)[C@H]1CC[C@]2(O)C(=O)COC(=O)CCC(=O)[O-].[Na+] [PREDNISOLONE SODIUM SUCCINATE]	5.71	1.73
CC1CNc2c(cccc2S(=O)(=O)N[C@@H](CCCNC(=N)N)C(=O)N2CC[C@@H](C)C[C@@H]2C(=O)O)C1 (stereo partly drawn) [ARGATROBAN]	5.54	-1.85
CC1(C)O[C@@H]2C[C@H]3[C@@H]4C[C@H](F)C5=CC(=O)C=C[C@]5(C)[C@@]4(F)[C@@H](O)C[C@]3(C)[C@]2(C(=O)CO)O1 [FLUOCINOLONE ACETONIDE]	-31.13	6.84
CCc1cccc2c3c([nH]c12)C(CC)(CC(=O)O)OCC3 (stereo not drawn) [ETODOLAC]	5.09	-6.35
CC1(C)S[C@@H]2[C@H](/N=C/N3CCCCCC3)C(=O)N2[C@H]1C(=O)O [AMDINOCILLIN]	10.96	1.83
Cc1ccc(C)c(OCCCC(C)(C)C(=O)O)c1 [GEMFIBROZIL]	11.1	2.56
COC(=O)[C@H](c1ccccc1Cl)N1CCc2sccc2C1 [CLOPIDOGREL]	12.7	-0.51
CC(C)(S)C(N)C(=O)O (stereo not drawn) [DL-PENICILLAMINE]	15.93	-3.28
C/C=C1/[C@H]2C=C(C)C[C@]1(N)c1ccc(O)nc1C2	13.84	-0.02
